In PubChem BioAssay (NCATS) one finds outcome and Potency data, which are given here for seven compounds.

The structures appear in SMILES notation. Inconclusive results are not listed. Active and inactive are the calls of the source. Unless noted, calls follow the shape of the dose curve; as a rule, active = well fitted curve in the direction sought with a large enough effect; inconclusive = small, poorly fitted or top-dose-only effect, or another doubt; inactive = no such curve, though single readings can be large; an effect the other way counts as inactive or inconclusive.

The nature of assay [1]: Cytometric Cell-Based qHTS for Inhibitors of the mTORC1 Signaling Pathway in MEF (Tsc2-/-, p53-/-) Cells (AID 2660).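 Also: Tsc2 and p53 null MEFs carrying empty vector with compound for 24 h; percent of cells above a phospho-rpS6 to PI ratio cutoff in each well; series mostly up to about 38 µM.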 Summed up:
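Cells are plated, treated with compound for 24 hrs at 37 degree Celsius, then fixed, blocked and immunostained for phospho-rpS6 Ser235/236. Propidium iodide counterstain follows. Per-well % positive cells is derived from the PI-normalized phospho-S6 signal.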

Assay [2] in a line: High Content Imaging Cell-Based qHTS for Inhibitors of the mTORC1 Signaling Pathway in MEF (Tsc2-/-, p53-/-) Cells (AID 2666).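 Also: percent of cells scored positive for phospho-rpS6 Ser235/236 immunostaining by imaging.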 Summed up: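 MEF Tsc2-/- p53-/- (empty vector), DMEM/10% FBS; cpd 24 h 37 °C; PFA fix, Alexa-488 p-rpS6 S235/236 Ab, Hoechst; imaged; rapamycin-defined inhibition; % positive cells/well.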
A general note: In qHTS, concentration-response curves come from the screen itself.

The nature of assay [3]: High Content Imaging Cell-Based qHTS for Inhibitors of the mTORC1 Signaling Pathway in MEF Cells (AID 2667).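 Also: Tsc2-/- p53-/- MEFs stably re-expressing wild-type Tsc2 exposed 24 h; series mostly up to about 38 µM.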 An outline of the steps:
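Read-out is the share of phospho-rpS6-positive cells per well, from Hoechst-normalized Alexa-488 Ser235/236 staining imaged on IN Cell. Cells: WT Tsc2-expressing Tsc2-/-, p53-/- MEFs exposed to compound for 24 hrs.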

A short description of assay [4]: Cytometry Cell-Based qHTS for Inhibitors of the mTORC1 Signaling Pathway in MEF cells (AID 2668).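 Also: Tsc2-/- p53-/- mouse embryonic fibroblasts stably re-expressing wild-type Tsc2; percent cells positive for phospho-rpS6 Ser235/236 relative to propidium iodide stain; series mostly up to about 38 µM.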 An outline of the steps:
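Tsc2-/-, p53-/- MEFs re-expressing WT Tsc2; cpd 24 hrs, 37 degree Celsius; PFA fix, Alexa-488 p-rpS6 (Ser235/236) Ab 2 hrs RT, PI counterstain; Acumen 488nm scan; p-S6/PI ratio → % positive cells; PI count = viability.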

Assay [5] deals with Ubiquitin carboxyl-terminal hydrolase 2 (Homo sapiens) (UniProt O75604). The assay can be described thus: qHTS Validation Assay for Inhibitors of Ubiquitin-specific Protease USP2a Using CHOP2 as the Reporter (AID 463106). An outline of the steps:
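Fluorescence read-out at Ex 485nm/Em 531nm after 60min RT, following addition of 25nM Ub-CHOP2 plus 25nM reporter substrate to USP2 core (10nM) pretreated 30min with compound. Data normalized to NEM full inhibition; concentration-response curves fitted.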

Assay [6] concerns the target DNA polymerase III PolC-type (Bacillus subtilis (strain 168)) (UniProt P13267). The assay can be described thus: qHTS Validation Assay for the Inhibitors of DNA Replication in Gram-Positive Bacteria (AID 485295).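 Also: reconstituted holoenzyme with PolC plus beta clamp SSB and primase; PicoGreen fluorescence of double-stranded DNA made on primed circular M13 template; series mostly up to about 57 µM.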 An outline of the steps:
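First, compound is mixed with the reconstituted replication complex and held at room temperature. Next, circular single-stranded M13Gori with nucleotides starts synthesis. Finally, PicoGreen in EDTA halts the reaction and stains double-stranded product for fluorescence reading.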

The target of assay [7] is Tumor susceptibility gene 101 protein (Homo sapiens) (UniProt Q99816). As to the kind of experiment: qHTS Validation Assay for Iinhibitors of HIV-1 Budding by Blocking the Interaction of PTAP/TSG101 (AID 485342; calls by dose curve). An outline of the steps: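 Binding of a FITC-tagged PTAP-motif peptide (50 nM) to the Tsg101 binding domain (10 uM) is monitored by fluorescence polarization. Compounds are pin-delivered before peptide addition, and incubation runs 20 min at room temperature.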
Sequence of Tumor susceptibility gene 101 protein (Homo sapiens) (Q99816 whole entry, looked up, the tested form may be a part): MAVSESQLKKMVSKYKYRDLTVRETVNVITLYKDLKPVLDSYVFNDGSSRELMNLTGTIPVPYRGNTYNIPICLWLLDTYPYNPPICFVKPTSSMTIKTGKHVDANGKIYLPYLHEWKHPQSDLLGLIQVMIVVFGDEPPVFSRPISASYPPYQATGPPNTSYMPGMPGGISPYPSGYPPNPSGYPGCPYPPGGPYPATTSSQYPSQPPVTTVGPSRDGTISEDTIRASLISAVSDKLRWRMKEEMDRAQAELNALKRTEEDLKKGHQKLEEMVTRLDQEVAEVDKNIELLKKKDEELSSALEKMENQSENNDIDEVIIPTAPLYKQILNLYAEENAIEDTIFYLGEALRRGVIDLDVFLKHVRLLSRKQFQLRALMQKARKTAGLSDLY

Assay [8] can be described thus: qHTS Validation Assay to Find Inhibitors of Chronic Active B-Cell Receptor Signaling (AID 485345; active = well fitted curve in the direction sought with a large enough effect in the main read-out, with a control signal flat, not every such curve was filed as active). Summed up: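 TMD8 ABC-DLBCL cells stably carrying doxycycline-inducible IkappaBalpha–green luciferase fusion plus unfused red luciferase; compounds 46 uM to 3 nM, 4 h at 37C with doxycycline. Corrected green/red luminescence ratio normalized to 10 uM MG-132 and basal cell wells; curves fitted.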

In assay [9] the target is Beta-2 adrenergic receptor (Homo sapiens) (UniProt P07550). As to the kind of experiment: qHTS validation assay of beta-arrestin-biased ligands of beta2-adrenergic receptor (AID 485366). Summed up: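 Compound series up to 46 microM applied to beta2-AR/beta-arrestin Tango cells, 18 hr, 37 degrees C, 5% CO2. Read-out: tTA-driven luciferase luminescence, converted to %Activity; concentration-response curves assigned curve classes.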
Sequence of Beta-2 adrenergic receptor (Homo sapiens) (P07550 whole entry, looked up): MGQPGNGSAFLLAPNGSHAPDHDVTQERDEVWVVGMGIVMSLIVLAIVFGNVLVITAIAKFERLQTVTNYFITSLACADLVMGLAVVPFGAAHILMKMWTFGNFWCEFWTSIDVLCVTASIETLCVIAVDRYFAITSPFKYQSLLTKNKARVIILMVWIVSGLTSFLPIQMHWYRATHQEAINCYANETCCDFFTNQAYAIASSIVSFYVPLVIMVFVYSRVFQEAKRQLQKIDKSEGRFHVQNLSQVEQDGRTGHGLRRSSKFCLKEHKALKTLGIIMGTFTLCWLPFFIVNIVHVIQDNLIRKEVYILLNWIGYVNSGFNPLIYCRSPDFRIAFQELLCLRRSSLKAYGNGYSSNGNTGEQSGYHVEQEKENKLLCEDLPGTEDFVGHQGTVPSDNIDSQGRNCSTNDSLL

Assay [10] concerns the target ATP-dependent 6-phosphofructokinase (Trypanosoma brucei brucei) (UniProt O15648). As to the kind of experiment: qHTS Validation Assay to Find Inhibitors of T. brucei phosphofructokinase (AID 485368). An outline of the steps: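 qHTS format, up to 57 uM. PFK 1.25 nM; F6P 0.5 mM; ATP 0.1 mM; 5 mM MgCl2, 0.01% Tween20, 0.1% BSA; 0.1 M TEA pH 8.0; 45 min RT; ADP-Glo readout; no-enzyme control = full inhibition.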

Assay [11] in a line: Quantitative high throughput screen for delayed death inhibitors of the malarial parasite plastid, 96 hour incubation (AID 488745). Also: nearly all actives have a fitted effect of over 70% in size. Also: potency is read from the fitted curve at half-maximal effect. An outline of the steps: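 Luciferase-expressing P. falciparum, infected RBCs 2% Hct/0.1% parasitemia (final); 96 h cpd exposure, 37 C, 5% CO2; RPMI 1640 + 0.5% Albumax, bicarbonate, gentamycin. Readout: luminescence loss = growth inhibition.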

Assay [12] can be described thus: Quantitative high throughput screen for delayed death inhibitors of the malarial parasite plastid, 48 hour incubation (AID 488752). Also: nearly all actives have a fitted effect of over 65% in size. Also: potency is read from the fitted curve at half-maximal effect. Summed up: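 Luciferase-expressing P. falciparum in RBCs, 2% Hct, 0.1% parasitemia final; RPMI 1640 + 0.5% Albumax; 48 h, 37 C, 5% CO2; luminescence readout, signal drop = growth inhibition.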
The target in assay [13] is Thioredoxin reductase 1, cytoplasmic (Rattus norvegicus) (UniProt O89049). As to the kind of experiment: qHTS Assay for Substrates of Mammalian Selenoprotein Thioredoxin Reductase 1 (TrxR1) (AID 488772).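 Also: series mostly up to about 57 µM; a drop in NADPH fluorescence below the no-compound background marks a TrxR1 substrate.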 An outline of the steps:
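In this dual-purpose format, potential substrates are identified from the first fluorescence read after selenite addition, not from the 8-minute delta. Rat enzyme is preincubated with NADPH and then with compound at ~22 deg C.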

In assay [14] the target is Flap endonuclease 1 (Homo sapiens) (UniProt P39748). The assay can be described thus: qHTS Validation Assay for the Inhibitors of Human Flap endonuclease 1 (FEN1) (AID 488816). An outline of the steps: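 Enzyme reagent 10 nM; cpds pinned; 15 min RT preinc.; substrate 50 nM final; reads t=0 and 15 min; no-enzyme buffer wells as neg. control; normalized data, 4-parameter Hill fit.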
Sequence of Flap endonuclease 1 (Homo sapiens) (P39748 whole entry, looked up): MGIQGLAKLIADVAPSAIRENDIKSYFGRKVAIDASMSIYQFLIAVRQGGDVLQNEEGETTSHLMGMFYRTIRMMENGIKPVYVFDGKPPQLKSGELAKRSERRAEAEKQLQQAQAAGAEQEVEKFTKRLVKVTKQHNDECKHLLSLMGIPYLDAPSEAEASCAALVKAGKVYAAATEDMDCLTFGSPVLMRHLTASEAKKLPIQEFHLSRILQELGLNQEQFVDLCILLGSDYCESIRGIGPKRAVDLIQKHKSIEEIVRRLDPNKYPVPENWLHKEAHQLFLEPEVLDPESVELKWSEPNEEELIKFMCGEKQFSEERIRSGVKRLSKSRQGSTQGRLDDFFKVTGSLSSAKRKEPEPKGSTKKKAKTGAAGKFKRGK

The target of assay [15] is M-phase phosphoprotein 8 (Homo sapiens) (UniProt Q99549). As to the kind of experiment: qHTS Validation Assay for Inhibitors for MPP8 Chromodomain Interactions with Methylated Histone Tails (AID 488949).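 Also: 50 nM MPP8 with 50 nM peptide preformed then compounds added for 30 min; AlphaScreen signal from MPP8 chromodomain bound to biotinylated H3K9me3 peptide; top concentration of the series differs between compounds; nearly all actives have a fitted effect of over 55% in size.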 Summed up:
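50 nM MPP8 + 50 nM b-H3K9me3 peptide, PBS pH 7.4/0.01% Tween-20, 30 min RT; + cpd 30 min RT; + AlphaScreen donor/Ni-chelate acceptor beads 10 ug/mL final, 30 min dark; luminescence read.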

The target in assay [16] is Chromobox protein homolog 1 (Homo sapiens) (UniProt P83916). The assay can be described thus: qHTS Validation Assay for Inhibitors of HP1-beta Chromodomain Interactions with Methylated Histone Tails (AID 488953).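 Also: loss of AlphaScreen luminescence from HP1-beta binding biotinylated H3K9me3 peptide; series mostly up to about 110 µM; nearly all actives have a fitted effect of over 50% in size.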 An outline of the steps: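 AlphaScreen proximity readout: streptavidin donor and Ni-chelate acceptor beads, 10 ug/mL final, 30 min dark, RT. Complex of 50 nM HP1-beta and 50 nM b-H3(1-18)K9me3 formed 30 min, then compound-treated 30 min; PBS pH 7.4/0.01% Tween-20.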
Sequence of Chromobox protein homolog 1 (Homo sapiens) (P83916 whole entry, looked up): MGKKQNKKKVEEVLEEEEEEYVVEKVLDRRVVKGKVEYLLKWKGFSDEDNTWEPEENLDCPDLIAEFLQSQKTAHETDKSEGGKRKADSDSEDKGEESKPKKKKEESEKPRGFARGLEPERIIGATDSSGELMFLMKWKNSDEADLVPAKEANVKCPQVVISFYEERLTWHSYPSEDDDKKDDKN

Assay [17] in a line: Validation screen for small molecules that induce DNA re-replication in MCF 10A normal breast cells (AID 463097). Also: nearly all actives have a fitted effect of over 60% in size. An outline of the steps:
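Image-based qHTS: normal breast cells are incubated with compound for 48 hr, stained with Hoechst, and scanned for total nuclear fluorescence. Compounds raising the fraction of nuclei with elevated DNA content count as re-replication inducers.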

Assay [18] addresses Thioredoxin reductase 1, cytoplasmic (Rattus norvegicus) (UniProt O89049). As to the kind of experiment: qHTS Assay for Inhibitors of Mammalian Selenoprotein Thioredoxin Reductase 1 (TrxR1) (AID 488773).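 Also: drop in NADPH fluorescence over an 8 min run after selenite addition; series mostly up to about 57 µM; nearly all actives have a fitted effect of over 40% in size.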 Particulars: Potency: inhibition. An outline of the steps:
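Inhibition is scored from the loss of NADPH fluorescence between first and last reads of an 8-min kinetic run. Selenite (400 uM) was the substrate, added after 15 min compound preincubation at room temperature.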

Sequence of Ubiquitin carboxyl-terminal hydrolase 2 (Homo sapiens) (O75604 whole entry, looked up): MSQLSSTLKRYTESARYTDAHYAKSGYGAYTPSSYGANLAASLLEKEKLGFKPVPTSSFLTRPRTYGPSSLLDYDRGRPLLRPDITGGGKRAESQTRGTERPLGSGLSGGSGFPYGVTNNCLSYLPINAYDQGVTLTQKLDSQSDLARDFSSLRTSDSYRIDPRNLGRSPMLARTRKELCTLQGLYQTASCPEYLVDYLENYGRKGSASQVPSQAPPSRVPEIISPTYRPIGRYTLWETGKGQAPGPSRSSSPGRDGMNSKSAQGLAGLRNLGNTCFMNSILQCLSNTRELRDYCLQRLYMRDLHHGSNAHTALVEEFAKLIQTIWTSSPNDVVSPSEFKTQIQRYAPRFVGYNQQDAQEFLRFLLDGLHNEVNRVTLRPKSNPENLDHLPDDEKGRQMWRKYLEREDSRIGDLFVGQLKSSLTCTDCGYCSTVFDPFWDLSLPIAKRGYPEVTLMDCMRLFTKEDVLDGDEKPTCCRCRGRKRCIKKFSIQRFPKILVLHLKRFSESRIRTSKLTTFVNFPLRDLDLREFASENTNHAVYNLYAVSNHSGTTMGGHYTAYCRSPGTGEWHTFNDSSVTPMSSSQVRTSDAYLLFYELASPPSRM
Sequence of M-phase phosphoprotein 8 (Homo sapiens) (Q99549 whole entry, looked up): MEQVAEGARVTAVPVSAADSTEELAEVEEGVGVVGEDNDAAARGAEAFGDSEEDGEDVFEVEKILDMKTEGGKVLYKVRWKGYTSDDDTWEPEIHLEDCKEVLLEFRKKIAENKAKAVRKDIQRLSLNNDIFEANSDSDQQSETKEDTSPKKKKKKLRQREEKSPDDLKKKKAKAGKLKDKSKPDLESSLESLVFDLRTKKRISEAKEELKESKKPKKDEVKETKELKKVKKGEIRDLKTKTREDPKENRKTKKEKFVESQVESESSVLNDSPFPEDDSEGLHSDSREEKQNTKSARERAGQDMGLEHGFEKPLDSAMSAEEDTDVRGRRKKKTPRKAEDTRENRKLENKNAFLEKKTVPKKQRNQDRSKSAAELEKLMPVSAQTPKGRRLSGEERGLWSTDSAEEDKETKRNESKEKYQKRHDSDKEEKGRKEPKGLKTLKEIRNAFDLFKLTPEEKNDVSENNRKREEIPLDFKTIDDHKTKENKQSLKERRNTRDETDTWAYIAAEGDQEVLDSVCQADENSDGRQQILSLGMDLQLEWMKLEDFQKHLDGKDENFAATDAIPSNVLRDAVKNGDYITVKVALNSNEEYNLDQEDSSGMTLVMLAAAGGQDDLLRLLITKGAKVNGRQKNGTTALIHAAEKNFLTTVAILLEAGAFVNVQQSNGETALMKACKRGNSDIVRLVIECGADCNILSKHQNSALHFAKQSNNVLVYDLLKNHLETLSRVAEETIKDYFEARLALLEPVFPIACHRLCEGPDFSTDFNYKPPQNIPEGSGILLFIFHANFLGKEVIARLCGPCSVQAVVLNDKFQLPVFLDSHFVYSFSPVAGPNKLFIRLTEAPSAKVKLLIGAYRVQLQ
Sequence of DNA polymerase III PolC-type (Bacillus subtilis (strain 168)) (P13267 whole entry, looked up): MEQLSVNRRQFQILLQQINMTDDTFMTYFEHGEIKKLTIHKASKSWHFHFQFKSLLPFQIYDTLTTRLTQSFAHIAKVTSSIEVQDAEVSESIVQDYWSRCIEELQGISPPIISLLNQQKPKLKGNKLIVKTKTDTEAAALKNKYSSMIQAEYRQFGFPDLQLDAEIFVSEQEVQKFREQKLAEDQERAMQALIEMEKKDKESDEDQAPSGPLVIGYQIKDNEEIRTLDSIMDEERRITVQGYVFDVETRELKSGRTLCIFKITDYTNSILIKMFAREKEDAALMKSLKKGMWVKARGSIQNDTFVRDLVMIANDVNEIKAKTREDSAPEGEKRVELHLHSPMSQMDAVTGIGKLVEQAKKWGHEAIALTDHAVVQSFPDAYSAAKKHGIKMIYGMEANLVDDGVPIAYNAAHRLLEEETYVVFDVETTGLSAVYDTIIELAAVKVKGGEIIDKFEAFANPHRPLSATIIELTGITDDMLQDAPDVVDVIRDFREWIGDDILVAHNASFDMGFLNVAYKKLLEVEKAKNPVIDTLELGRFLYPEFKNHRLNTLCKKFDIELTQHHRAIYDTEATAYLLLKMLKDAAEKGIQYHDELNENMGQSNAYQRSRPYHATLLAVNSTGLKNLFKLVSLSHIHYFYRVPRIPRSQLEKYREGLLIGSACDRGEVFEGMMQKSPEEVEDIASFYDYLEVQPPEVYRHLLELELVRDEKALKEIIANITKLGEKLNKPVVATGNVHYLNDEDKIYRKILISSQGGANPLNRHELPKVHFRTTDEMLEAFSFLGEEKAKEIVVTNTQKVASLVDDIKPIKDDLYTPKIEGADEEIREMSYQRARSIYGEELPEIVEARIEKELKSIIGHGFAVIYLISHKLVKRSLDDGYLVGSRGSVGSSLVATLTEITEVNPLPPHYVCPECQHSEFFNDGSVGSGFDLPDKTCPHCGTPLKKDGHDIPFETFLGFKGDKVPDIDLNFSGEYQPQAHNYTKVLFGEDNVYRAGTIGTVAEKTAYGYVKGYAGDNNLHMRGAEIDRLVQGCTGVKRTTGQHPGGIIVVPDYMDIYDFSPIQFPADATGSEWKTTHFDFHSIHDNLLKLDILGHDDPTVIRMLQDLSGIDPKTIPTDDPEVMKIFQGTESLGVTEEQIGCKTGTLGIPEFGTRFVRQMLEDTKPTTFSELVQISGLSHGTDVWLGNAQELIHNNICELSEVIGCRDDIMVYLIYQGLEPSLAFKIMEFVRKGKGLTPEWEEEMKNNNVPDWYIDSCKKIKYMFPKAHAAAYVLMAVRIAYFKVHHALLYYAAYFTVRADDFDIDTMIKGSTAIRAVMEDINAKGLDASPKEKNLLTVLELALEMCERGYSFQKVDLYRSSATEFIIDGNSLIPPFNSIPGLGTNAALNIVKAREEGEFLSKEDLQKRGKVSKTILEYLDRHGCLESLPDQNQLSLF
Sequence of Thioredoxin reductase 1, cytoplasmic (Rattus norvegicus) (O89049 whole entry, looked up): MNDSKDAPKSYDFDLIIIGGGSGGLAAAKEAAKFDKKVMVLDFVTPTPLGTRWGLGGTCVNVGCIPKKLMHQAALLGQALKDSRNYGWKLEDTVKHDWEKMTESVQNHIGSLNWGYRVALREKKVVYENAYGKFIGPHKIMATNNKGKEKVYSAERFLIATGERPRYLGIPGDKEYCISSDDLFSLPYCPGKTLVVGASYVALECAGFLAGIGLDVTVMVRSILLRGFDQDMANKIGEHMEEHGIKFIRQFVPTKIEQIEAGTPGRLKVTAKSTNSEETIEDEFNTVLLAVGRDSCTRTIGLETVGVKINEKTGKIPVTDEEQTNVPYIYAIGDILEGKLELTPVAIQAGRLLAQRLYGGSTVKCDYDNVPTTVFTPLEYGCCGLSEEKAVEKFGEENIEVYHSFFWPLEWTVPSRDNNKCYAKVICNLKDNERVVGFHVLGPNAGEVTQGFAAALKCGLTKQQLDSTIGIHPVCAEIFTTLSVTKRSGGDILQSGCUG

As to `CCCCCCCC/C=C\CCCCCCCC(=O)NCCO`, the call in assay [1], in assay [7], in [8] and in assay [9] was inactive. Moreover, the Potency result in assay [2], in assay [3], in [4], in assay [5], in assay [6] and in [10] was “inactive” each time. In addition, the Potency result in assay [13], in assay [14], in [15] and in assay [16] was “inactive” each time. For the same compound, the results for the Potency in assay [11] and in assay [12] were 2940 nM (active) and 2620 nM (active), respectively.
Take `CC(=O)SCC[N+](C)(C)C`: the compound was classed as inactive in assay [1], in assay [8] and in assay [9]. The Potency entry in assay [2], in assay [3], in assay [4], in [17], in assay [5] and in assay [6] was “inactive” each time. The Potency result in assay [10], in assay [11], in assay [12], in assay [13], in assay [18] and in assay [15] was “inactive” each time. Besides, in [16], the Potency result was “inactive”.
`NO`: the compound was called inactive in assay [1], in assay [8] and in assay [9]. Also, the Potency result in assay [2], in assay [3], in assay [4], in assay [17], in [5] and in assay [6] was “inactive” in each case. Further, the Potency entry in assay [12], in assay [13], in [18], in assay [14] and in assay [15] was “inactive” throughout.
As to `Nc1ncnc2c1ncn2[C@@H]1O[C@H](COP(=O)(O)OP(=O)(O)OP(=O)(O)OP(=O)(O)OC[C@@H]2O[C@H](n3cnc4c(N)ncnc43)[C@@H](O)[C@H]2O)[C@@H](O)[C@H]1O`, the compound was called inactive in assay [1], in assay [7] and in assay [9]. Besides, the Potency entry in [2], in assay [3], in assay [4], in [5], in assay [6] and in assay [13] was “inactive” throughout. The Potency result in assay [14], in assay [15] and in assay [16] was “inactive” in each case.
For the compound `O=P(O)(O)C(Cl)(Cl)P(=O)(O)O`, the result in assay [1], in assay [7], in assay [8] and in [9] was inactive. The Potency entry in [2], in [3], in [4], in [5], in assay [6] and in [13] was “inactive” throughout. For the same compound, the Potency entry in [18] and in assay [14] was “inactive” throughout.
Turning to `O=C(O)CC1CC(c2ccccc2)=NO1` (configuration not stated), the compound was classed as inactive in assay [1], in [7], in assay [8] and in assay [9]. In addition, the Potency entry in [2], in assay [3], in assay [4], in [5], in assay [6] and in [13] was “inactive” throughout. Further, the Potency result in assay [18], in assay [15] and in assay [16] was “inactive” throughout.
In the case of `NCCCS(=O)(=O)O`, the result in [1], in assay [7], in [8] and in assay [9] was inactive. Also, the Potency entry in [2], in [3], in assay [4], in [5], in assay [6] and in [12] was “inactive” throughout. Also, the Potency result in [13], in assay [14], in [15] and in assay [16] was “inactive” throughout.
